Reference: PubChem BioAssay AID1851 (National Center for Advancing Translational Sciences (NCATS), 2009)
Among all 16,000 compounds or so, about 5,100 (32%) were called active. Another 25% or so got no clear call; they are omitted. The call rests on the fitted dose curve; in most records, active means well fitted curve in the direction sought with a large enough effect; inconclusive means small, poorly fitted or top-dose-only effect, or effect the other way; inactive means no such curve, though single readings can be large or run the other way. Some of the results follow.

Biological target: Cytochrome P450 3A4 (Homo sapiens) (UniProt P08684)
Sequence (P08684 whole entry, looked up): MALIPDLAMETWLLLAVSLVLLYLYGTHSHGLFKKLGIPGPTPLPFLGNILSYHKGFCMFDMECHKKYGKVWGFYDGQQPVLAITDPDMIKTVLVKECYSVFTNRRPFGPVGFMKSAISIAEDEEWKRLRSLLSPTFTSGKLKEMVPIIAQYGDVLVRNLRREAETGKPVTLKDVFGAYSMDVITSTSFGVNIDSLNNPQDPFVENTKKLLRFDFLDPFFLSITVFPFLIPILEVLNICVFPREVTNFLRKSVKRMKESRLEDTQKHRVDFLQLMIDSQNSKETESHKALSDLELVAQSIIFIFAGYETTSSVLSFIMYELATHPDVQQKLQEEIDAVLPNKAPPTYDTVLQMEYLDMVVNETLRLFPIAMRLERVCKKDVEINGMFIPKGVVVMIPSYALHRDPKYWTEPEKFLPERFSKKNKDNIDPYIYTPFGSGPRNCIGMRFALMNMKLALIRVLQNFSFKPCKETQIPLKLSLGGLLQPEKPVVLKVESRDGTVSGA
Test: Cytochrome panel assay with activity outcomes
Settings: recombinant CYP, pro-luciferin dealkylation, luminescence, p450-cyp3a4; series mostly up to 57.1 µM; activity, negative = inhibition: at the top concentration
On the % scale 0 is the no-effect control and ±100 the full control effect.

SMILES	activity, negative = inhibition	AC50
COc1cccc(CSc2nnc(C(F)(F)F)n2Cc2ccc(F)cc2)c1	–	28.2 µM (active)
O=C(NCc1ccccc1)c1onc(CSc2ccc(F)cc2)c1C(=O)NCCCN1CCOCC1	–	2.51 µM (active)
Cc1oc(-c2ccccc2Cl)nc1CSCC(=O)NC1CC1	–	4.47 µM (active)
O=C(CCNS(=O)(=O)c1ccc2c(c1)CCC(=O)N2)NCc1ccc2c(c1)OCO2	–	1.41 µM (active)
CN(C)/C=C/C(=O)c1ccc(F)cc1	-10.5% (inactive)	–
Cn1c(-c2ccc(F)cc2)cnc1NCc1ccc(F)cc1	21.4% (inactive)	–
O=C(Cn1cnc2ccccc2c1=O)Nc1nnc(SCc2ccccc2)s1	-5.34% (inactive)	–
CCOC(=O)CSC1=C(C#N)C(C)C2=C(CCCC2=O)N1 (stereo not given)	-26.3% (inactive)	–
O=C(Nc1nnc(C2CC2)s1)c1ccc(S(=O)(=O)c2ccccc2)cc1	25.6% (inactive)	–
CCn1nc(C(=O)Nc2ccccc2C)c(Cl)c1Cl	-3.65% (inactive)	–
CC1CN(C(=O)c2cc3c(s2)CCC3)CC(C)O1 (stereo not given)	12.9% (inactive)	–
COc1ncc2nc(-c3ccc(Cl)cc3)c(=O)n(C)c2n1	–	25.1 µM (active)
CCNC(=S)NNC(=O)c1cccc(Br)c1	-9.08% (inactive)	–
NS(=O)(=O)c1ccc(NCc2nc3ccccc3[nH]2)cc1	-19.2% [at 11.4 µM] (inactive)	–
OCCCSCCO	-9.23% [at 11.4 µM] (inactive)	–
Cc1nc(Oc2ccc(Cl)cc2)c2oc3ccccc3c2n1	5.99% [at 2.29 µM] (inactive)	–
O=C(COc1ccc2ccccc2c1Br)NNC(=O)Nc1ccccc1	–	14.1 µM (active)
O=C(O)c1cc(=O)c2c(Cl)cc(Cl)cc2[nH]1	-3.15% (inactive)	–
CNc1nc(-c2ccc(N(C)C)cc2)nc2ccccc12	–	15.8 µM (active)
CN(C)c1nc(-c2cccnc2)nc2ccccc12	–	7.94 µM (active)
O=S(=O)(c1ccccc1)N1CCC2(CCN(Cc3nccs3)CC2)CC1	-9.07% (inactive)	–
COC(=O)[C@@]1(Cc2ccccc2)[C@H]2c3cc(C(=O)N4CCCC4)[nH]c3C[C@H]2CN1C(=O)c1ccccc1	–	2.51 µM (active)
COC(=O)C1=C(C)C(c2ccc(OC)cc2)NC(=S)N1 (stereo not given)	-11.5% [at 2.29 µM] (inactive)	–
O=C(CSc1nc2ccccc2s1)Nc1nccs1	–	10 µM (active)
N/N=C1/c2ccccc2N[C@H]1OC(=O)Nc1ccccc1	-29.3% [at 11.4 µM] (inactive)	–

SMILES	activity, negative = inhibition	AC50
NC(=O)CC(c1ccccc1)c1ccco1 (stereo not given)	-3.81% (inactive)	–
CCOC(=O)c1ccccc1OCc1cc(/C=N/n2cnnc2)ccc1OC	14.7% (inactive)	–
CN(C)c1ncc2nc(CCc3ccccc3)c(=O)n(Cc3cccs3)c2n1	–	10 µM (active)
O=C(c1cnccn1)N1CCC2(CCCN(C(c3ccccc3)c3ccccc3)C2)CC1	–	1.58 µM (active)
CCNCc1cc(OCC)c(OCC(=O)NCCc2ccccc2)cc1Cl	–	0.447 µM (active)
CN1CCC2(CC1)CCN(S(=O)(=O)c1ccccc1)CC2	–	inactive
C/C(=N\N=C1\NC(=O)CC(C(=O)O)S1)c1cccs1 (stereo not given)	1.69% (inactive)	–
Cc1cccc(NC(=S)N2CCC(N(C)CC3CCCO3)CC2)c1C (stereo not given)	-16.8% (inactive)	–
Clc1ccccc1-c1nc(Nc2ccncc2)c2ccccc2n1	–	3.98 µM (active)
CCOC(=O)C(C)n1cnc2c(oc3ccccc32)c1=O (stereo not given)	7.52% (inactive)	–
Cc1ccc(NC(=O)C(C)N2C(=O)C3C4CC(C(Br)C4Br)C3C2=O)cc1 (stereo not given)	–	5.62 µM (active)
Cc1nc2nc[nH]n2c(=O)c1NC(=O)CC12CC3CC(CC(C3)C1)C2	-23.4% (inactive)	–
Cc1cccc(Nc2ccccc2C(=O)OCC(=O)NCc2ccco2)c1C	–	15.8 µM (active)
NC1=NC2(CCCCCC2)n2c(nc3ccccc32)N1	-12.8% (inactive)	–
c1cn(-c2ccnc(-c3ccc4c(c3)OCO4)n2)cn1	–	0.631 µM (active)
O=C1/C(=N\O)Cc2ccccc21	26.9% (inactive)	–
c1cncc(-c2nccc(NCc3cccs3)n2)c1	–	1 µM (active)
CCOc1ccc(CCNC(=O)CCCN2C(=O)c3ccccc3C2=O)cc1OCC	–	7.08 µM (active)
O=C1C2=CC[C@@H]3C(=O)N(c4ccc(F)cc4F)C(=O)[C@H]3[C@H]2[C@H](O)[C@H]2O[C@H]12	-21.3% [at 11.4 µM] (inactive)	–
CCC1CCCCN1Cc1cc(OC)c(O)c([N+](=O)[O-])c1 (stereo not given)	-10.2% (inactive)	–
CCC1(O)c2ccccc2-c2ncccc21 (stereo not given)	-21% (inactive)	–
COc1cccc(Cn2c(=O)c(-c3cn(C)c4ccccc34)nc3cnc(OC)nc32)c1	–	7.94 µM (active)
O=C(COC(=O)c1ccccc1Nc1cccc(C(F)(F)F)c1)NCc1ccco1	–	22.4 µM (active)
Cn1ccnc1C[C@@](C)(O)c1ccccc1	-4.26% [at 11.4 µM] (inactive)	–
Cn1c(=O)c2[nH]c(CCCCc3nc4c([nH]3)c(=O)n(C)c(=S)n4C)nc2n(C)c1=S	–	1.26 µM (active)

SMILES	activity, negative = inhibition	AC50
O=[N+]([O-])c1ccc(/C=N/N/C(=N/c2ccccn2)c2ccccn2)cc1	-22.7% (inactive)	–
Cc1ccc(-c2ccc(/C=N/NC(=S)Nc3ccccc3)o2)cc1[N+](=O)[O-]	–	7.08 µM (active)
Nc1ccc(-c2nc3c(Cl)c(N)ccc3[nH]2)cc1	–	1 µM (active)
CCOc1ccc(-n2ccnc2SCC(=O)Nc2nnc(CC)s2)cc1	–	14.1 µM (active)
CCN1CCc2c(sc(N)c2C(N)=O)C1	-1% (inactive)	–
COc1cccc(N2CCN(C(=S)Nc3cccc(C)c3)CC2)c1	–	3.55 µM (active)
COc1ccc(C(N)=O)cc1NC(=O)c1cccc(F)c1	7.69% (inactive)	–
CCNC(=O)C1CC(=O)OC12CCCCC2 (stereo not given)	-5.12% (inactive)	–
CC(=O)Nc1ccc(-c2cc(C(=O)O)c3cc4ccccc4cc3n2)cc1	-8.77% [at 11.4 µM] (inactive)	–
Clc1ccccc1-c1ccc2ncnc(NCc3cccnc3)c2c1	–	2 µM (active)
CNc1ncnc2c1ncn2[C@@H]1O[C@H](CO)[C@@H](O)[C@@H]1O	10% [at 25.6 µM] (inactive)	–
CC(=O)NCCNc1ncncc1-c1ccccc1C(F)(F)F	–	1 µM (active)
COc1ccc(-c2nc3cnc(N4CCN(C)CC4)nc3n(C)c2=O)cc1	18.8% (inactive)	–
COCC(=O)N1CCC[C@@]2(CCN(C(=O)Nc3ccccc3)C2)C1	-21.6% (inactive)	–
Fc1cccc(CSc2ncnc3c2ncn3[C@H]2CCCS2)c1	-11.8% [at 11.4 µM] (inactive)	–
COCC(=O)N(C)c1nnc(-c2ccc([N+](=O)[O-])cc2)s1	-5.26% [at 2.29 µM] (inactive)	–
CCCC[C@@H]1C[C@H]1C(NC(=O)c1ccccc1)c1ccccc1 (stereo not given in full)	–	12.6 µM (active)
O=C(O)CC[C@@H](C(=O)O)N1C(=O)[C@@H]2[C@@H]3CC[C@H](C3)[C@@H]2C1=O	-4.14% [at 11.4 µM] (inactive)	–
CCc1c(O)nc2sc3ccccc3n2c1=O	-8.69% (inactive)	–
Cc1cccc(OCCn2c(-c3ccco3)nc3ccccc32)c1	–	10 µM (active)
O=C1Nc2ccccc2/C1=N/c1sc2c(c1C(=O)NCCc1ccccc1)CCCC2	–	7.08 µM (active)
O=C(O)c1ccccc1Nc1cccc(OCc2ccc3ccccc3n2)c1	–	1.58 µM (active)
COCC(=O)N1CCC2(CC1)CN(C(=O)Nc1cccc(C#N)c1)C2	-6.1% (inactive)	–
Nc1[nH]c(=S)[nH]c(=O)c1N=Nc1c(Br)cc(S(N)(=O)=O)cc1Br	-21% [at 11.4 µM] (inactive)	–
CN(Cc1ccco1)c1ncnc2ccc(-c3ccoc3)cc12	–	25.1 µM (active)

SMILES	activity, negative = inhibition	AC50
COc1ccc(NC(=O)CN2c3cccc4cccc(c34)S2(=O)=O)cc1	–	4.47 µM (active)
COc1cc(CNCc2cccs2)ccc1OCC(N)=O	-8.51% (inactive)	–
O=C1NC(=S)N/C1=C/c1cccc([N+](=O)[O-])c1O	-21.1% (inactive)	–
CS(=O)(=O)Nc1cccc(-c2ccc3ncnc(N4CCOCC4)c3c2)c1	–	7.94 µM (active)
O=C(N1CCOCC1)N1CCN(c2ccccc2)CC1	-14.3% [at 11.4 µM] (inactive)	–
Cc1cc(C)c2c(SCc3ccc(Cl)cc3Cl)nc(N)nc2n1	19.4% [at 11.4 µM] (inactive)	–
CN1CCCN(C2C3CC4CC(C3)CC2C4)CC1 (stereo not given)	-0.38% (inactive)	–
Cc1cccc(C)c1NC(=O)N1CCC(N2CCCCC2)CC1	-21.5% (inactive)	–
COc1cccc(C(=O)N2N=C(c3cccc(OC)c3)CC2(O)C(F)(F)F)c1 (stereo not given)	–	7.94 µM (active)
O=C(O)c1c2ccccc2cc2ccccc12	0.0487% (inactive)	–
CCC(=S)/C=C1\Sc2ccc3ccccc3c2N1CCCS(=O)(=O)O	-15.7% (inactive)	–
CCCC1CCC(c2ccc(C(N)=O)cc2)CC1 (stereo not given)	-23.3% (inactive)	–
O=C(c1ccccc1Nc1ccc(SC(F)F)cc1)N1CCCCC1	–	14.1 µM (active)
CC(C)c1ccc(CNc2cc(N3CCCC3)ccc2[N+](=O)[O-])cc1	-8.24% [at 2.29 µM] (inactive)	–
COc1ccc(C(=O)Nc2ccc(NC(=O)c3ccco3)c(Cl)c2)cc1OC	-24% [at 11.4 µM] (inactive)	–
CO[C@]1(NC(=O)Cc2cccs2)C(=O)N2C(C(=O)O)=C(COC(N)=O)CS[C@H]21	-15.5% [at 25.6 µM] (inactive)	–
Cc1cccc(CNc2ncnc3ccc(-c4ccc5c(c4)OCO5)cc23)c1	–	2 µM (active)
CC[n+]1c(P(=O)([O-])c2ccccc2)[nH]c2ccccc21	-3.39% [at 2.29 µM] (inactive)	–
CCOC(=O)c1sc2nc3c(cc2c1N)COC(C(C)C)C3 (stereo not given)	10.5% (inactive)	–
Cc1cc(C)nc(NS(=O)(=O)c2ccc(N)cc2)n1	-9.98% [at 25.6 µM] (inactive)	–
CC(C)(CC(=O)Nc1ccccc1)C(=O)O	-5.79% [at 11.4 µM] (inactive)	–
Cc1ccc(C)c(NC(=O)C2CC3c4ccccc4C2c2ccccc23)c1 (stereo not given)	-27.2% [at 2.29 µM] (inactive)	–
O=S1(=O)OC(c2ccc(O)cc2)(c2ccc(O)cc2)c2ccccc21	-11.8% [at 11.4 µM] (inactive)	–
CCCn1nnnc1-c1cc(Cl)cc(Cl)c1	29.9% [at 2.29 µM] (inactive)	–
Cc1cccc(NCCNc2cccc(C)c2)c1	–	25.1 µM (active)
